These results are taken from PubChem BioAssay AID493098 (Sanford-Burnham Center for Chemical Genomics, 2011).

Out of some 340,000 compounds screened, about 1,700 (0.5%) were called active. Many of the other results were omitted from the sample, so actives are more common in it than they were. Unmarked numbers belong to inactive results.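 How the source made its calls: active means compounds whose inhibition of the agonist-driven luminescence signal at 20 µM reaches about 50% (limit read from the data); inactive means the rest.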

The target in this assay is C-C chemokine receptor type 6 (Homo sapiens) (UniProt P51684). In words: blockers of CCL20-driven beta-arrestin recruitment to CCR6 – cell-based, CHO-K1, luminescence, uHTS, primary screen (AID 493098).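 Further: cells stimulated with CCL20 at 14 nM final; plate controls were DMSO with CCL20 for no effect and DMSO without agonist for full effect.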 As to conditions: CHO-K1 CCR6 PathHunter beta-arrestin, CCL20-stimulated, at 20 µM, hits give high values.
Sequence of C-C chemokine receptor type 6 (Homo sapiens) (P51684 whole entry, looked up): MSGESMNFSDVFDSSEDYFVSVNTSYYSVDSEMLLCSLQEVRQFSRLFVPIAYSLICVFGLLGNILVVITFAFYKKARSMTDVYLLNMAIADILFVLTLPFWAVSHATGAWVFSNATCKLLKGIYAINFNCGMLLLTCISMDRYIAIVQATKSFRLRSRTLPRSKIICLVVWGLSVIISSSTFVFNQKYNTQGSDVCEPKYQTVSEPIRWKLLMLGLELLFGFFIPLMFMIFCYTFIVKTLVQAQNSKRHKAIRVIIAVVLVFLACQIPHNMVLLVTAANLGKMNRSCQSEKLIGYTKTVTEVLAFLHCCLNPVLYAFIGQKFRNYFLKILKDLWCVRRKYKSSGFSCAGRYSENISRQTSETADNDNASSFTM
As a reminder, the inhibition is the change of the read-out against control, counted positive when it falls. Turning to `COc1ccc(OC)c(-c2csc(NC(=O)C3=NNC(=O)CC3)n2)c1`, the inhibition was -1%.
Take `Cc1cccc(CS(=O)(=O)c2ncc(Cl)c(C(=O)Nc3ccc(F)cc3)n2)c1`: the inhibition is 79.4% (active).
On to `CCC(CC)c1nnc(NC(=O)C2=COCCO2)s1`, for which the inhibition was -8.69%.
Take `CN1CCN(/N=C2/C(=O)Nc3ccc([N+](=O)[O-])cc32)CC1`: the inhibition was 7.16%.
For the compound `Cc1c(Cl)cccc1NC(=O)CSc1ccc(-c2cccnc2)nn1`, the inhibition is 12.9%.
For the compound `CC1CN(C(=O)COC(=O)c2cccc(NS(=O)(=O)c3ccccc3)c2)CC(C)O1` (centres undefined), the inhibition was -4.23%.
For `CCOC(=O)c1nnn2c1nc(N1CCN(c3ccccc3)CC1)c1ccccc12` the value was 13.9%; for `Cc1ccc(OS(=O)Nc2cccc3nccnc23)cc1` (centres undefined), 55.4% (active); for `Cc1nn(C(C)CC(=O)O)c(C)c1C` (centres undefined), -5.98%.
With `O=C(COC(=O)c1cc(S(=O)(=O)N2CCOCC2)ccc1Cl)NCCc1ccccc1` the figure was 9.32%; with `O=S(=O)(Nc1ncccn1)c1ccc(NS(=O)(=O)c2cccc(Cl)c2Cl)cc1`, 9.31%; with `CC(NC(=O)c1ccccc1)C(=O)Nc1ccccc1` (centres undefined), -0.64%.
Consider `C=CCC(C(=O)c1ccccc1)[N+](C)(C)CC=C` (centres undefined), for which the inhibition was -0.91%.
With `CCc1nccn1S(=O)(=O)c1cccc([N+](=O)[O-])c1` the figure was 3.26%; with `C=CS(=O)c1sc(Cl)c(N2CCOCC2)c1[N+](=O)[O-]` (centres undefined), 93.5% (active); with `Cc1cccc(NC(=O)CCN2CC(C)CC(C)C2)c1` (centres undefined), 8.72%.
For `O=C(CN1CCN(C(=S)NC2CCCC2)CC1)Nc1ccc(Oc2ccccc2)cc1` the value was 10.7%.
With `CN(CC(=O)Nc1cccc(F)c1)C(=O)C1CSC2(C)CCC(=O)N12` (centres undefined) the figure was 9.77%; with `COc1ccc(OC(C)C(=O)Nc2cccnc2)cc1` (centres undefined), 9.87%; with `OCCC1CN(Cc2cccn2-c2nccs2)CCN1CCc1ccccc1` (centres undefined), 3.25%.
`COc1ccc(N2CCN(CCNC(=O)c3nnc(Cc4c(F)cccc4Cl)o3)CC2)cc1`: the inhibition is 14.8%.
For `CSCCC(NC(=O)COc1ccccc1)C(=O)OCCOc1ccc(Br)cc1` (centres undefined) the value was 12.1%; for `COc1ccc(C(=O)NC2CC2)cc1OC1CCN(C/C=C/c2ccccc2)CC1`, 3.46%; for `COc1ccc(-c2csc(Cc3nc(O)cs3)n2)cc1`, 68.3% (active).
For the compound `O=c1onc(-c2cccs2)n1Cc1ccccc1`, the inhibition was 2.59%.
Consider `CCOc1ccc(NC(=O)COC(=O)C2CCC(=O)N2)c([N+](=O)[O-])c1` (centres undefined), for which the inhibition was -15.3%.
For `CC(=O)c1ccc(N=C2SCCCN2C(=O)C2CCCCC2)cc1`, the inhibition was 12.7%.
With `COC(=O)c1cccc(C(=O)N2CCC(CCC(=O)NCc3ccc(F)cc3)CC2)c1` the figure was 7.16%; with `COc1cc(/C=C2/C(=O)NN(c3ccc(F)cc3)C2=O)cc([N+](=O)[O-])c1O`, 51.9% (active); with `CC(C)(C)CN1CCNC(=O)C1CC(=O)NC1Cc2ccccc2C1` (centres undefined), -8.22%.
On to `COc1ccccc1C1SCCN1C(=O)c1ccc([N+](=O)[O-])cc1` (centres undefined), for which the inhibition is -4.39%.
As for `CCCC(C(=O)OCCN(CC)CC)(c1ccccc1)c1ccccc1`, the inhibition was 11.6%.
For `Cc1cc(C)nc(S/C=C/C(=O)c2ccccc2)n1` the value was 54.2% (active); for `O=C(CN(Cc1ccc(Br)cc1)S(=O)(=O)c1ccccc1)NCc1ccncc1`, 28.9%; for `COCCn1c(SCC(=O)Nc2ccccc2F)nc2c(c1=O)SCC2`, -9.89%.
As for `CN(C)CCn1c2c(c(SCC(=O)NCc3ccccc3)nc1=O)CCC2`, the inhibition was 8.36%.
With `Nc1ccccc1SC(C[N+](=O)[O-])c1ccccc1` (centres undefined) the figure was 62.7% (active); with `CC1CCCC(NC(=O)CSc2nccn2C)C1C` (centres undefined), 7.72%; with `Cc1ccccc1CSCCNC(=O)c1ccc(N(C)S(=O)(=O)c2ccccc2)cc1`, 32.2%.
For `CCc1ccc(CNC(=O)C2CCCN(c3nc4ccccc4o3)C2)cc1` (centres undefined), the inhibition is -4.97%.
For `O=[N+]([O-])c1ccccc1S(=O)(=O)Nc1cccc2cccnc12` the value was 54.6% (active); for `CC(=NNC(=S)N1CCCCCC1)c1ccccn1`, 21.3%; for `Cc1ccc(N=Cc2c(O)n(-c3nccs3)c(=O)c3ccccc23)c(C)c1`, 17.6%.
For `Cc1c(NC(=O)CSc2nnc(-c3cccnc3)n2N)c(=O)n(-c2ccccc2)n1C` the value was 5.23%; for `CCc1c(C)nc2c(-c3ccccc3)c(C)nn2c1Nc1ccc(NC(C)=O)cc1`, 4.32%.
With `O=C1C(Cl)=C(Oc2ccccc2)C(=O)c2ccccc21` the figure was 117% (active).
As for `CCC(C)N1C(=O)S/C(=C/c2ccc(Sc3nc4ccccc4[nH]3)o2)C1=O` (centres undefined), the inhibition was 15.6%.
For `CC1CN(Cc2ccco2)C(=S)N(c2ccccc2)C1=O` (centres undefined) the value was 9.82%; for `O=[N+]([O-])c1cc(Cl)cc(/C=N/NC(=S)Nc2cc(S(=O)(=O)N3CCOCC3)ccc2Cl)c1O`, 63.1% (active); for `Cc1ccc2oc(=O)c3cnn(CC(=O)N(Cc4ccco4)C4CCCCC4)c3c2c1`, 20.4%.
As to `CCOc1ccc(-n2c(O)c(/C=N/Nc3nc(C)cc(C)n3)c3ccccc3c2=O)cc1`, the inhibition was 52.4% (active).
With `O=C(Cc1c(Cl)cccc1Cl)NC1CC1` the figure was -1.28%; with `CCOC(=O)CCNC(=O)N1CCCC(C(=O)c2ccccc2SC)C1` (centres undefined), -6.81%; with `Cc1cc(C)nc(SCc2ccccc2C#N)n1`, -11.7%.
With `COC(=O)[C@]1(C)CCC[C@@]2(C)C3CC[C@]4(OC(C)=O)C[C@@]3(CCC21)CC4=NO` (some centres undefined) the figure was -0.25%; with `CN(C)/C=N/c1cc(=O)n(C)c(=O)n1CC1CC1`, -0.5%.
In the case of `O=S(=O)(c1ccc(NC(=S)NN=C(C2CC2)C2CC2)cc1)N1CCOCC1`, the inhibition was 15.7%.
Turning to `COc1ccc(C(=O)NC(=S)NNC(=O)CCc2ccccc2)cc1`, the inhibition is 63.5% (active).
Regarding `Cc1ccc(C(=O)CNc2ccc(F)cc2)cc1`, the inhibition is 90.9% (active).
For `CNC(=S)Nc1ccc([N+](=O)[O-])cc1`, the inhibition was 7.58%.
For `Cc1ccc(Br)c(NS(=O)(=O)c2cccc(C(=O)N3CCNC(=O)C3)c2)c1` the value was -11%; for `COc1ccc(CS(=O)/C(Cl)=C(/Cl)C(=O)Nc2ccc(OC)nc2)cc1` (centres undefined), 95.4% (active); for `CN(/N=C/c1ccccc1)C(=S)c1ccccc1`, 23.9%.
With `O=C(CO/N=C/c1ccc(OC(F)F)cc1)NCc1ccc(F)cc1`, the inhibition was 16.1%.
Regarding `O=C(NN=Cc1ccc([N+](=O)[O-])cc1)C1CC1`, the inhibition was -1.3%.
As for `CC(c1ccco1)N(C(=O)Nc1ccccc1)C1CCCCC1` (centres undefined), the inhibition was 3.12%.
For `Cc1ccc(S(=O)(=O)N2CCN(CC(=O)N/N=C/c3cc([N+](=O)[O-])ccc3Cl)CC2)cc1` the value was -22.1%.
Take `COc1ccc(C(=O)NCC(=O)N/N=C/c2cccnc2)cc1`: the inhibition is -3.8%.
As to `O=C(NNC(=O)c1cnccc1C(F)(F)F)c1ccc(Cl)cc1`, the inhibition is -1.91%.
As for `O=C(O)c1ccc(NN=CC2=C(N3CCOCC3)/C(=C/c3ccccc3)CC2)cc1`, the inhibition is -7.52%.
For `S=C(NCCc1ccccc1)NCC1CCCO1` (centres undefined) the value was 8.39%; for `O=[N+]([O-])c1ccc(O)c(/C=N/Nc2ccccc2[N+](=O)[O-])c1`, 55.9% (active); for `Cc1ccc2c(c1)C1C[N+](C)(CC(=O)c3ccccc3)CCC1N2C(=O)c1ccccc1Cl` (centres undefined), 7.95%.
Regarding `CCOc1ccc(C(=O)Nc2nccs2)cc1[N+](=O)[O-]`, the inhibition was 4.46%.
With `CCOC(=O)c1cnc(Nc2nc3ccccc3o2)nc1CSC(=S)N1CCCCC1` the figure was 66.8% (active); with `COc1cccc(CN2CCN(Cc3ccc4cccc(F)c4n3)CC2CCO)c1` (centres undefined), 11.8%; with `NC(=O)NC(CC(=O)NNC(=O)c1ccccn1)c1ccc(Cl)cc1` (centres undefined), -16.2%.
For `O=[N+]([O-])c1c(NCCO)cc(Sc2nc3ccccc3s2)c2nonc12` the value was 114% (active).
In the case of `Cn1ncc(N2CCN(S(=O)(=O)c3ccc(Br)cc3)CC2)c(Cl)c1=O`, the inhibition was 6.7%.
For `CSc1nnc(NC(=O)c2nc(S(=O)(=O)Cc3ccc(C)cc3)ncc2Cl)s1`, the inhibition is -1.49%.
With `O=c1nc(N/N=C/c2ccco2)cn[nH]1`, the inhibition was 3.85%.
With `COc1ccc(F)cc1C(=O)COC(=O)c1n[nH]c(=O)c2ccccc12` the figure was 24.8%.
With `O=C(COc1ncnc2ccccc12)NC(=O)NCc1ccccc1` the figure was 3.38%; with `CC(C)NC(=O)c1ccc(Sc2ccccc2)c([N+](=O)[O-])c1`, 10.2%.
`Cc1nc(-c2ccc(F)cc2)c(CC(=O)Nc2cc(S(=O)(=O)N3CCCCC3)ccc2C)s1`: the inhibition was 5.08%.
For `COc1cccc(CNC(=O)c2cccnc2Sc2ccc(Cl)cc2)c1`, the inhibition was -12.9%.
With `Cc1cc(C(=O)N/N=C/c2cc([N+](=O)[O-])cc(C)c2O)n[nH]1` the figure was 34.7%; with `COc1ccc(NC(=O)CC(NC(C)c2ccccc2)C(=O)O)cc1` (centres undefined), 0.17%.
Turning to `Cc1cccc(-n2c(O)c(C=Nc3ccccc3N)c(=O)[nH]c2=O)c1`, the inhibition is 88.4% (active).
For `COC(=O)c1ccc(NCC(=O)c2ccccc2)cc1` the value was 72.6% (active); for `Cc1ccc2c(C)c(C(=O)N3CCC(N4CCC(C(=O)NC5CC5)CC4)CC3)oc2c1`, 1.71%.
Take `C=CCn1c(C(C)NC(=O)CC)nc2ccccc21` (centres undefined): the inhibition is 2.5%.
With `Cc1nc2cc(C(F)(F)F)ccc2n1CCNc1nc(-c2cc(Cl)c(N)c(Cl)c2)cs1`, the inhibition was 6.34%.
In the case of `Cc1nnc(NC(=O)Cn2c(=O)sc3ccccc32)s1`, the inhibition was -5.17%.
